Inconclusive results are not listed. The source made the active and inactive calls. Unless noted, the call rests on the fitted dose curve; in most records, active means well fitted curve in the direction sought with a large enough effect; inconclusive means small, poorly fitted or top-dose-only effect, or another doubt; inactive means no such curve, though single readings can be large; an effect the other way counts as inactive or inconclusive.
Legend:
[1] = target: DNA repair nuclease/redox regulator APEX1 (Homo sapiens) (UniProt P27695); experiment: qHTS Validation Assay for Inhibitors of the Human Apurinic/apyrimidinic Endonuclease 1 (APE1) (AID 1705;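 further: TAMRA fluorescence gain over two minutes as APE1 cuts a quenched THF abasic duplex; series mostly up to about 57 µM; on the % scale 0 is the no-effect control and ±100 the full control effect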)
Summary of the method: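 qHTS, 1536-well. APE1 + cpd 15 min RT → 50 nM TAMRA/BHQ-2 THF-abasic dsDNA substrate → kinetic fluorescence, 3 reads/60 s; delta(read3−read1) = reaction progress. No-enzyme buffer = negative control.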

[2] = Counterscreen for APE1 Inhibitors: Fluorescent Dye Displacement Validation Assay (AID 1707);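 further: plate controls were ThO with dsDNA and no compound for no effect and ThO without dsDNA for full effect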
Summary of the method: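 Reaction mixture of 250 nM Thiazole Orange and 50 nM double-stranded abasic-site DNA was dispensed, compounds were pin-transferred, and fluorescence was read at endpoint (480 nm ex, 540 nm em). Reduced fluorescence indicated dye displacement by DNA binding.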

[3] = target: Endonuclease 4 (Escherichia coli (strain K12)) (UniProt P0A6C1); experiment: Counterscreen for APE1 Inhibitors: qHTS Validation Assay for Inhibitors of Endonuclease IV (AID 1708); further: on the % scale 0 is the no-effect control and ±100 the full control effect
Summary of the method: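 Read-out: fluorescence rise (ex 525/em 598 nm) from incision of a TAMRA/BHQ-2 double-stranded THF abasic-site substrate (50 nM), measured kinetically; third-minus-first read difference gave reaction progress. Enzyme 2 nM.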

[4] = qHTS for differential inhibitors of proliferation of Plasmodium falciparum line 7G8 (AID 1815);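 further: parasite growth measured after three days of incubation; plate controls were vehicle wells for no effect and reference inhibitor wells for full effect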
[5] = qHTS for differential inhibitors of proliferation of Plasmodium falciparum line 3D7 (AID 1876);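 further: parasite growth measured after three days of culture; 0% = vehicle wells and -100% = reference inhibitor wells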
[6] = qHTS for differential inhibitors of proliferation of Plasmodium falciparum line Dd2 (AID 1882); conditions: Potency: Plasmodium falciparum Dd2 proliferation inhibition;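 further: series mostly up to about 29 µM; compound exposure of 72 h on infected erythrocytes; plate controls were DMSO vehicle for no effect and 0.29 µM artemisinin for full effect; nearly all actives have a fitted effect of over 65% in size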
Summary of the method: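 RBC culture, 0.3% parasitemia / 2.5% Hct final; cpd added by pin tool in DMSO; 72 h, 37 C, 5% CO2; lysis buffer + SYBR Green I, o/n RT dark; FI 485/535; norm. to artemisinin 0.29 uM and DMSO.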

[7] = target: Ferritin light chain (Equus caballus) (UniProt P02791); experiment: qHTS Validation Assay for Identification of Novel General Anesthetics (AID 2323); further: series mostly up to about 77 µM; on the % scale 0 is the no-effect control and ±100 the full control effect
Summary of the method: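 Fluorescence at 535 nm (excitation 380 nm) reported loss of 1-AMA binding to horse-spleen apoferritin (10 uM) in PBS with 50% saturated 1-aminoanthracene, after 10 min room-temperature incubation with compound; values from Hill fits of normalized response.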

[8] = target: ATP-dependent DNA helicase Q1 (Homo sapiens) (UniProt P46063); experiment: qHTS Validation Assay for Inhibitors of RecQ-Like Dna Helicase 1 (RECQ1) (AID 2353);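 further: plate controls were DMSO vehicle for no effect and enzyme-free control for full effect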
Summary of the method: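 RECQ1T1 50 nM; forked duplex (20 bp + 30-nt ss tails) 200 nM, ATP 2 mM final; pH 8.0, 2 mM MgCl2, 2.5 ug/ml poly(dI-dC); 15 min compound preincubation; discontinuous kinetic read over 2 h at RT.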

[9] = target: RecQ-like DNA helicase BLM (Homo sapiens) (UniProt P54132); experiment: qHTS Validation Assay for Inhibitors of Bloom's syndrome helicase (BLM) (AID 2364);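 further: plate controls were DMSO vehicle for no effect and enzyme-free control for full effect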
Summary of the method: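 50 nM BLM preincubated 15 min at room temperature with compound in pH 8.0 Tris buffer containing 2.5 ug/ml poly(dI-dC); started with 200 nM TAMRA/BHQ-2 forked duplex and 2 mM ATP (final). Unwinding read as TAMRA fluorescence increase, two reads 2 h apart.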

[10] = Validation screen for inhibitors of Lassa infection (AID 463096; calls by dose curve; further: on the % scale 0 is the no-effect control and ±100 the full control effect)
[11] = Quantitative high throughput screen for delayed death inhibitors of the malarial parasite plastid, 48 hour incubation (AID 488752); further: on the % scale 0 is the no-effect control and ±100 the full control effect; nearly all actives have a fitted effect of over 65% in size
Summary of the method: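 Luciferase-expressing P. falciparum in RBCs, 2% Hct, 0.1% parasitemia final; RPMI 1640 + 0.5% Albumax; 48 h, 37 C, 5% CO2; luminescence readout, signal drop = growth inhibition.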

[12] = target: M-phase phosphoprotein 8 (Homo sapiens) (UniProt Q99549); experiment: qHTS Validation Assay for Inhibitors for MPP8 Chromodomain Interactions with Methylated Histone Tails (AID 488949);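 further: 50 nM MPP8 with 50 nM peptide preformed then compounds added for 30 min; AlphaScreen signal from MPP8 chromodomain bound to biotinylated H3K9me3 peptide; top concentration of the series differs between compounds; on the % scale 0 is the no-effect control and ±100 the full control effect; nearly all actives have a fitted effect of over 55% in size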
Summary of the method: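 50 nM MPP8 + 50 nM b-H3K9me3 peptide, PBS pH 7.4/0.01% Tween-20, 30 min RT; + cpd 30 min RT; + AlphaScreen donor/Ni-chelate acceptor beads 10 ug/mL final, 30 min dark; luminescence read.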

[13] = target: Thyrotropin receptor (Homo sapiens) (UniProt P16473); experiment: qHTS Assay for Antagonists of the Thyroid Stimulating Hormone Receptor (AID 488980); further: series mostly up to about 58 µM; 0% is about no effect
Summary of the method: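 Readout is cAMP by HTRF competition between cellular cAMP and cAMP-d2 for a cryptate-labelled antibody. Antagonism was assessed in TSHR-transfected HEK293 cells stimulated with 4 nM TSH (EC80, final) in the presence of RO 20-1724.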

[14] = target: Thyrotropin-releasing hormone receptor (Homo sapiens) (UniProt P34981); experiment: qHTS for Small Molecule Agonists and Allosteric Enhancers of Human TRH Receptor: Validation Screen for Agonists (AID 493127;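 active means calcium activation more than 3 SD above the typical response in the agonist read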;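 further: intracellular calcium rise by fluo-8 fluorescence before TRH EC20 addition; 0% is about no effect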); conditions: TRH receptor agonist cell assay; at 2 µM; stronger effect = higher value
Summary of the method: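 Read-out: intracellular calcium release measured kinetically by FDSS (fluo-8, ex 480/em 530 nm), 1 reading/s after a 10-cycle baseline. TRHR cells, 2000/well, cultured 18 h at 33.5C, dye-loaded at room temp. Compound-evoked positive calcium signal flags agonists.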

[15] = target: Galactokinase (Homo sapiens) (UniProt P51570); experiment: qHTS Validation Assay for Inhibitors of Human Galactokinase (GALK) (AID 493189); further: 0% is about no effect
Summary of the method: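 5 nM GALK / 100 uM galactose / 35 uM ATP, 20 mM HEPES pH8.0, 5 mM MgCl2, 60 mM NaCl, 1 mM DTT, 0.01% BSA (final). RT 1 h; Kinase-Glo Plus luminescence.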

[16] = Validation screen for small molecules that induce DNA re-replication in SW480 colon adenocarcinoma cells (AID 504364); further: 0% is about no effect
Summary of the method: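 Read-out: total Hoechst intensity of nuclei by fluorescence scanning imager; hits raise the fraction of nuclei with elevated DNA content. Cells received compound for 48 hr at 37 C before a 40 min stain.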

[17] = target: Glucocorticoid receptor (Homo sapiens) (UniProt P04150); experiment: qHTS assay for small molecule agonists of glucocorticoid receptor signaling (AID 588532; active means well fitted curve in the direction sought with a large enough effect in the signal ratio, with a control signal flat; the % refers to the signal ratio;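 further: 100% = dexamethasone at 0.1 µM and 0% = DMSO only wells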); conditions: HeLa MMTV-bla, beta-lactamase ratio, agonist, 18 h; stronger effect = higher value; percent of dexamethasone control, DMSO zero
Summary of the method: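 MMTV-bla HeLa beta-lactamase reporter cells in 1% charcoal/dextran FBS medium, compounds up to 92 uM for 18 h at 37 C, CCF4 readout; normalized to 0.1 uM dexamethasone (100%), EC50 and efficacy from Hill fits.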

[18] = target: Peroxisome proliferator-activated receptor delta (Homo sapiens) (UniProt Q03181); experiment: qHTS assay for small molecule agonists of peroxisome proliferator-activated receptor delta signaling (AID 588534; calls by dose curve;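 further: 0% = DMSO basal wells and 100% = positive control agonist at 10 µM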)
Summary of the method: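 Titration series tested in agonist mode on beta-lactamase reporter cells; 18 hrs at 37 C after a 5 hr pre-incubation. Readout: CCF4 fluorescence, 2 hrs RT. Hill equation gives EC50 and maximal response.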

[19] = qHTS assay for small molecule antagonists of peroxisome proliferator-activated receptor delta signaling (AID 588535; active means well fitted inhibition curve with a large enough effect in the signal ratio, with a control signal flat, not every such curve was filed as active; the % refers to the signal ratio;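 on max response: cells co-treated with a PPAR-delta agonist as stimulator during compound exposure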); conditions: HEK293T PPARd-UAS-bla, beta-lactamase FRET ratio, 18 h; 460 nm channel
Summary of the method: (§1)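 Beta-lactamase reporter read-out (405 nm excitation, 460/530 nm emission) after CCF4 loading for 2 hrs at RT. HEK293T PPAR-delta-UAS-bla cells, 2% charcoal/dextran FBS, compounds for 18 hrs at 37 C. Hill fit gave IC50 and efficacy.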

[20] = target: Peroxisome proliferator-activated receptor delta (Homo sapiens) (UniProt Q03181); experiment: as above
Summary of the method: as §1

[21] = target: Vitamin D3 receptor (Homo sapiens) (UniProt P11473); experiment: qHTS assay for small molecule antagonists of vitamin D receptor signaling (AID 588541; calls by dose curve)
Summary of the method: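 VDR-UAS-bla HEK293T cells in 2% charcoal-stripped FBS were stimulated with 1-alpha,25-dihydroxyvitamin D3 (3 nM final) plus compound for 16 h at 37 C. The beta-lactamase CCF4 readout was normalized to 50 nM agonist and DMSO, and Hill fits gave IC50.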

[22] = target: Vitamin D3 receptor (Homo sapiens) (UniProt P11473); experiment: qHTS assay for small molecule agonists of vitamin D receptor signaling (AID 588543; calls by dose curve;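 further: 0% = DMSO basal and 100% = reference agonist control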)
Summary of the method: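 Reporter cells (HEK293T, VDR-UAS-bla) were seeded in medium with 2% charcoal-stripped serum and incubated 5 h, then compounds in concentration series were added for 16 h at 37 °C. Stimulation was scaled between DMSO basal and 50 nM 1α,25-dihydroxyvitamin D3.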

[23] = target: Thyroid hormone receptor beta (Homo sapiens) (UniProt P10828); experiment: qHTS assay for small molecule agonists of thyroid hormone receptor beta signaling (AID 588545; calls by dose curve)
Summary of the method: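 Cells (2500/well) were seeded, incubated 4 hrs at 37 C, dosed with a compound series, incubated 18 hrs, loaded with CCF4 dye for 2 hrs at RT, then read for fluorescence. Data were scaled between DMSO (0%) and 10 nM T3 (100%).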

[24] = qHTS assay for small molecule antagonists of retinoid X receptor alpha signaling (AID 588546; active means well fitted inhibition curve with a large enough effect in the signal ratio, with a control signal flat, not every such curve was filed as active; the % refers to the signal ratio); conditions: HEK293T RXRa-UAS-bla, beta-lactamase ratio, antagonist mode; measured here: W530 green channel, cytotoxicity proxy
Summary of the method: (§2)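 Beta-lactamase reporter inhibition, read as CCF4 fluorescence ratio (ex 405, em 460/530 nm) after 2 h at RT. HEK293T UAS-bla cells, 2500/well, were stimulated with 9-cis-RA at 500 or 100 nM final alongside test compound for 18 h at 37 C.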

[25] = target: Retinoic acid receptor RXR-alpha (Homo sapiens) (UniProt P19793); experiment: as above; conditions: HEK293T RXRa-UAS-bla, beta-lactamase ratio, antagonist mode
Summary of the method: as §2

[26] = target: Thyroid hormone receptor beta (Homo sapiens) (UniProt P10828); experiment: qHTS assay for small molecule antagonists of thyroid hormone receptor beta signaling (AID 588547; active means well fitted inhibition curve with a large enough effect in the signal ratio, with a control signal flat, not every such curve was filed as active; the % refers to the signal ratio); conditions: TR-UAS-bla HEK293, beta-lactamase ratio, antagonist mode, 18 h
Summary of the method: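 TR-UAS-bla GripTite HEK293 cells in 2% charcoal/dextran FBS medium; compounds 0.59 nM to 92 uM with T3 at 0.4nM final, 18 h at 37 C. Beta-lactamase read by CCF4 fluorescence (460/530 nm); Hill fits gave IC50 and efficacy.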

[27] = qHTS assay for small molecule agonists of the antioxidant response element (ARE) signaling pathway (AID 651741; active means well fitted activation curve with a large enough effect in the signal ratio; the % refers to the signal ratio; further: potency means the concentration at half of the fitted maximal effect)
Summary of the method: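 HepG2 ARE-bla reporter cells, 2,000/well; 5 h settle at 37 C/5% CO2; compound pin transfer (23 nL, DMSO); 16 h at 37 C; LiveBLAzer B/G FRET substrate, 2 h RT; fluorescence intensity read.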

[28] = qHTS assay for small molecule activators of the p53 signaling pathway (AID 651743; active means well fitted activation curve with a large enough effect in the signal ratio, not every such curve was filed as active; the % refers to the signal ratio; further: series mostly up to about 92 µM; % of control where 0% means no effect); conditions: HCT-116 p53RE-bla, beta-lactamase FRET ratio, 16 h; activation: stronger effect = higher value
Summary of the method: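 Reporter: beta-lactamase driven by p53 response elements, stably integrated in HCT-116 cells. Cells seeded at 4,000/well, 5 h preincubation, compound (DMSO) 16 h at 37 C; B/G FRET substrate 2 h RT; fluorescence intensity read.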

[29] = target: Peroxisome proliferator-activated receptor alpha (Homo sapiens) (UniProt Q07869); experiment: qHTS assay for small molecule agonists of the peroxisome proliferator-activated receptor alpha (PPARalpha) signaling pathway (AID 651778); conditions: PathHunter PPARalpha complementation, chemiluminescence, 6 h; stronger effect = higher value; further: % of control where 0% means no effect
Summary of the method: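 Enzyme-fragment complementation assay in which ligand-bound PPARalpha translocates and forms an active enzyme that generates chemiluminescence. Cells were plated overnight, exposed to compound for 6 hr at 37 C, and then given detection reagent for 60 min at room temperature.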

[30] = qHTS assay for small molecule agonists of the antioxidant response element (ARE) signaling pathway measured by Nrf2-dependant transcriptional activity (AID 720636; active means well fitted curve in the direction sought with a large enough effect in the repeat runs; an effect the other way counts as inactive or inconclusive;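 further: HepG2 cells with an ARE-driven luciferase reporter; % of control where 0% means no effect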)
Summary of the method: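 Reporter gene assay, HepG2 ARE-luc: 16 hr compound, 37 C, 5% CO2; read-out luciferase luminescence.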

[31] = qHTS assay for small molecule agonists of the antioxidant response element (ARE) signaling pathway measured by Nrf2-dependant transcriptional activity - cell viability counter screen (AID 720653; active means well fitted curve in the direction sought with a large enough effect in the repeat runs; an effect the other way counts as inactive or inconclusive; further: on the % scale 0 is the no-effect control and ±100 the full control effect); conditions: ARE-bla HepG2 viability, CellTiter-Glo ATP luminescence, 16 h; stronger effect = lower value
Summary of the method: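 ARE-bla HepG2 cells treated with compounds for 16 h at 37C; this counter screen measures viability as intracellular ATP by CellTiter-Glo luminescence after 30 min at room temperature.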

[32] = qHTS assay for cell viability of HEK293 cells (AID 743288); conditions: ATP luminescence (CellTiter-Glo), 18 h; max response: stronger effect = lower value; further: on the % scale 0 is the no-effect control and ±100 the full control effect; nearly all actives have a fitted effect of over 50% in size
Summary of the method: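 Viable-cell counts were inferred from luciferase-based ATP content in HEK293 cells seeded at 2,000/well, pre-incubated ≥5 h, then dosed with DMSO-solubilised compounds for 18 h at 37 C.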

[33] = qHTS assay for cell viability of the p53RE-bla HCT-116 cell line (AID 743292); further: on the % scale 0 is the no-effect control and ±100 the full control effect; nearly all actives have a fitted effect of over 55% in size
Summary of the method: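 Readout: CellTiter-Glo luminescence after 30 min RT. Treatment: compounds in DMSO, 16 h, 37 C. Cells: CellSensor p53RE-bla HCT-116, 4,000/well, preincubated 5 h.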

[34] = target: Nuclear receptor subfamily 1 group I member 2 (Rattus norvegicus) (UniProt Q9R1A7); experiment: qHTS assay for small molecule activators of the rat pregnane X receptor (rPXR) signaling pathway (AID 651751; call rule not given here; further: 0% is about no effect); conditions: rPXR reporter cells, luciferase (One-Glo), 24 h
Nuclear receptor subfamily 1 group I member 2 (Rattus norvegicus), sequence (Q9R1A7 whole entry, looked up): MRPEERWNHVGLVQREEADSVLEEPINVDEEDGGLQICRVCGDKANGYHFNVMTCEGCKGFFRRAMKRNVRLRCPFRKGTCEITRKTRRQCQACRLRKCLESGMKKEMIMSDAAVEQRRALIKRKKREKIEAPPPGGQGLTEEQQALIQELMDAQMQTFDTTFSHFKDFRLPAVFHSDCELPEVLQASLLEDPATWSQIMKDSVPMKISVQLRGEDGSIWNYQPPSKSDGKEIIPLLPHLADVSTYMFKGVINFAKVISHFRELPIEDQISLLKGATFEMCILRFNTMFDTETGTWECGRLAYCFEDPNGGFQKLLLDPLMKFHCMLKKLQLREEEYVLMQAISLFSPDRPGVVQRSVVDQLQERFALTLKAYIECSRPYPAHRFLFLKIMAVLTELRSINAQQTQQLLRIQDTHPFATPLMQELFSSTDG

Vitamin D3 receptor (Homo sapiens), sequence (P11473 whole entry, looked up): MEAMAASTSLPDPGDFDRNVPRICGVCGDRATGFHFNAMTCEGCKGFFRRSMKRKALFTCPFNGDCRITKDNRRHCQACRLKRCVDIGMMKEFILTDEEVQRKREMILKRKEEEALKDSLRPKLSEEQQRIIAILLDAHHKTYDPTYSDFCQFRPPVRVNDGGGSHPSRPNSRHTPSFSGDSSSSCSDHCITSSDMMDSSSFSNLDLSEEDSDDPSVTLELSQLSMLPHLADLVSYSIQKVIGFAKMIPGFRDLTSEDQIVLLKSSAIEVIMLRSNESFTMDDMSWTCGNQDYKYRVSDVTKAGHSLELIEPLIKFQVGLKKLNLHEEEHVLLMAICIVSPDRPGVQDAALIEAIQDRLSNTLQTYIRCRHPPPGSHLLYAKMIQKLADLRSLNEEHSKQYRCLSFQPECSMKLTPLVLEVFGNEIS
Thyroid hormone receptor beta (Homo sapiens), sequence (P10828 whole entry, looked up): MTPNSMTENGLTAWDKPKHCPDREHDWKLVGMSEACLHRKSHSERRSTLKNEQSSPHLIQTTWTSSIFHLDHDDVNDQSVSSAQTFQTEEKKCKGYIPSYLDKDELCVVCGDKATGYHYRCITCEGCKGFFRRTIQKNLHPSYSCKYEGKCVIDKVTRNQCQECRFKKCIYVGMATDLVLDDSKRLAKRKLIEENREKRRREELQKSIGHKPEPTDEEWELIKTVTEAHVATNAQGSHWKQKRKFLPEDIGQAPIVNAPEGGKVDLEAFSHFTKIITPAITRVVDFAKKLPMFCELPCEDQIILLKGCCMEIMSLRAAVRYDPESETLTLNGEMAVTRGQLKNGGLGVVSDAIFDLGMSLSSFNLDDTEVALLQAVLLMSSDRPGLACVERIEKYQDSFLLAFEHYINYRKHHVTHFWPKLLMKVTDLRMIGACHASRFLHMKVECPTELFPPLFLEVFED
Peroxisome proliferator-activated receptor delta (Homo sapiens), sequence (Q03181 whole entry, looked up): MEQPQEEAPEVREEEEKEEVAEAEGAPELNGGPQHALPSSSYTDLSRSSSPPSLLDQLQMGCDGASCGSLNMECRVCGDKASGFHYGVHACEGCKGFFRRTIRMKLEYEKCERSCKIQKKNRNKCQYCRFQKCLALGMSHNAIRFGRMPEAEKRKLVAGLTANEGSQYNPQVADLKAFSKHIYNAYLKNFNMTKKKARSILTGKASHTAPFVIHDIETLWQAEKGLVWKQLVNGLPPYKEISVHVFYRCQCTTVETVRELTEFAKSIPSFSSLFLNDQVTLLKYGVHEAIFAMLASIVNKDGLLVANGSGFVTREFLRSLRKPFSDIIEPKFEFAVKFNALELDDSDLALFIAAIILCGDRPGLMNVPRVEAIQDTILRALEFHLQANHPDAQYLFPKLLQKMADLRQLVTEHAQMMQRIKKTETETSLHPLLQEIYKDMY
Ferritin light chain (Equus caballus), sequence (P02791 2-175 limits assumed): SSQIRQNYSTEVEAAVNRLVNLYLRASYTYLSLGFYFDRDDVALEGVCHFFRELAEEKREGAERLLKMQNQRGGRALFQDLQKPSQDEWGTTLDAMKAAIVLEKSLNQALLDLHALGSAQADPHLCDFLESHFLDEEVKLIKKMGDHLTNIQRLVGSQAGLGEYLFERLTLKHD
Peroxisome proliferator-activated receptor alpha (Homo sapiens), sequence (Q07869 whole entry, looked up, the tested form may be a part): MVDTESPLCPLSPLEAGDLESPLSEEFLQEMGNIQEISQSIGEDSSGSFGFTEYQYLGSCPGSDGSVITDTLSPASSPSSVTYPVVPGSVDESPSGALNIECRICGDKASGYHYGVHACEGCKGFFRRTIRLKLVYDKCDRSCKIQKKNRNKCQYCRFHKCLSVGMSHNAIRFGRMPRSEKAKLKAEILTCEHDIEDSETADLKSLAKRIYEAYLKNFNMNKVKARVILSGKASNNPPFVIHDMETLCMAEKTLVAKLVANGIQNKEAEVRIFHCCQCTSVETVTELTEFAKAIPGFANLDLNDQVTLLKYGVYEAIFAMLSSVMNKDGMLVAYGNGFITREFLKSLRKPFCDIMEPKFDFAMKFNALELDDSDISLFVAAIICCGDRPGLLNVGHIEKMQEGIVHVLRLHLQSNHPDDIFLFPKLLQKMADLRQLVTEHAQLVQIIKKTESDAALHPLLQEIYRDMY
Thyrotropin receptor (Homo sapiens), sequence (P16473 whole entry, looked up): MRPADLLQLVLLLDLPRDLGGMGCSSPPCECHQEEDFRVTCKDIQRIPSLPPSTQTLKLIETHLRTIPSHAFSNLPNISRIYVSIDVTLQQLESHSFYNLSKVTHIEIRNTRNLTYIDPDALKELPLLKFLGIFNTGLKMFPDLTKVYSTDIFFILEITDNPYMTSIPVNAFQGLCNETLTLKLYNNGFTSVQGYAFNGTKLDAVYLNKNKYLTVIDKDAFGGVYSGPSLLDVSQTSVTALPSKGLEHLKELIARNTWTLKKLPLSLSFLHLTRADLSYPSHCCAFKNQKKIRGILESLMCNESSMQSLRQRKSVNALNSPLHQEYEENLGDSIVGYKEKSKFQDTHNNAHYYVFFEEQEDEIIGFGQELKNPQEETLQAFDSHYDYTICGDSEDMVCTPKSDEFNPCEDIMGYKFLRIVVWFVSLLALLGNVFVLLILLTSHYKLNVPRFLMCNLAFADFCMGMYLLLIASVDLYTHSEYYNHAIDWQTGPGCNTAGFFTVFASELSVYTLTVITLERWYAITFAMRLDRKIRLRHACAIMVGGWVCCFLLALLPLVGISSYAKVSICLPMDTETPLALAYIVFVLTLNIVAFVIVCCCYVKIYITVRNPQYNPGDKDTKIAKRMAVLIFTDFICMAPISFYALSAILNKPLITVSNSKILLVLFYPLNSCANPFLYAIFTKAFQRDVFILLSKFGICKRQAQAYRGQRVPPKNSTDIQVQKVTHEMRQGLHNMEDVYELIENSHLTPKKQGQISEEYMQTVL
Retinoic acid receptor RXR-alpha (Homo sapiens), sequence (P19793 whole entry, looked up): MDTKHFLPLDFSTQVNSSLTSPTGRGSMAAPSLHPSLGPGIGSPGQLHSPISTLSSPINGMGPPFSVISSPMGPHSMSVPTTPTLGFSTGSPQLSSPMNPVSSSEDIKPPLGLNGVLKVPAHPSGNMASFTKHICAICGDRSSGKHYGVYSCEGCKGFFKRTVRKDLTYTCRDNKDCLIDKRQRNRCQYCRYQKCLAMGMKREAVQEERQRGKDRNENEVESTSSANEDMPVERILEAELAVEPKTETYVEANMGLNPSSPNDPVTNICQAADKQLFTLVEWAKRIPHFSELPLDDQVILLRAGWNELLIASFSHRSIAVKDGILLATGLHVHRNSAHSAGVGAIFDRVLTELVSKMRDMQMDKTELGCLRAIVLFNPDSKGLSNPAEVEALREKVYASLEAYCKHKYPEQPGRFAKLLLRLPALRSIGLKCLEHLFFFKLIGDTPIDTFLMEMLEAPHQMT
M-phase phosphoprotein 8 (Homo sapiens), sequence (Q99549 whole entry, looked up): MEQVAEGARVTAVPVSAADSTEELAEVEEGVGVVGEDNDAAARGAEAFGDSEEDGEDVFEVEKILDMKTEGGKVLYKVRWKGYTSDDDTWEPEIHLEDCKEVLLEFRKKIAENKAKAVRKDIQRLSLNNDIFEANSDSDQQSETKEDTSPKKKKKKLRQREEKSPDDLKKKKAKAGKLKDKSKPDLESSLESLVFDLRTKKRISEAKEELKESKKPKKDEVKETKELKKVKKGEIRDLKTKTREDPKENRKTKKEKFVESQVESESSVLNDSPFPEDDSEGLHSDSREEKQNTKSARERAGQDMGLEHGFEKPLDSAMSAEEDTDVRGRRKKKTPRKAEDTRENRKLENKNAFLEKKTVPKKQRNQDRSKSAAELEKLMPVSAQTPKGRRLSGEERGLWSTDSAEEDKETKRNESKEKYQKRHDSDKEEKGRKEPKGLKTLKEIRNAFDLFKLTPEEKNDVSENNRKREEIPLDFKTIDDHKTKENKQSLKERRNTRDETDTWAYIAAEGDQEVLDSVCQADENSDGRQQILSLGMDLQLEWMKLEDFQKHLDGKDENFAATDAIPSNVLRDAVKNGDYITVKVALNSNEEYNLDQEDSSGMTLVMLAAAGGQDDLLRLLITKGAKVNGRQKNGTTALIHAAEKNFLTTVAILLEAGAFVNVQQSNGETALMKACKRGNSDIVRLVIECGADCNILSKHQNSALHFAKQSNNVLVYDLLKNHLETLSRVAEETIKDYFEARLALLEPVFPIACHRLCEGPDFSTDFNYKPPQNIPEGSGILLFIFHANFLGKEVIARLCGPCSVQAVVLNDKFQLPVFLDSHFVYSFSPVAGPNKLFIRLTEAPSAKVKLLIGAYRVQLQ
Galactokinase (Homo sapiens), sequence (P51570 whole entry, looked up): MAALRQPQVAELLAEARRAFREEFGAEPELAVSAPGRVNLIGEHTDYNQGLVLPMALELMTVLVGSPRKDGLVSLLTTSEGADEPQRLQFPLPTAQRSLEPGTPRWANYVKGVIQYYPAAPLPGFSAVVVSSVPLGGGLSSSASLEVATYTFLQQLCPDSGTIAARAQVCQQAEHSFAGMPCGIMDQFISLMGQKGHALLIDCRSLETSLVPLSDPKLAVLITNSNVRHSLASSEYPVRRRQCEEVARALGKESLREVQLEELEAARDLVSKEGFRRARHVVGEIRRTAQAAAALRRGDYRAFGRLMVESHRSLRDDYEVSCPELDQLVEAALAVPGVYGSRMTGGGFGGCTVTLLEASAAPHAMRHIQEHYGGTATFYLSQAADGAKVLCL

O=C(O)C1C2CCC(O2)C1C(=O)O (centres undefined)
active: Potency [27] 27.3 µM
16.5%: max response [19]
-24.5%: max response [24]
inactive: Potency [1] | outcome [2] | Potency [3] | Potency [4] | Potency [5] | Potency [6] | Potency [7] | outcome [8] | outcome [9] | Potency [10] | Potency [11] | Potency [12] | outcome [13] | activation [14] 1.38% | outcome [15] | outcome [16] | activation [17] -13.9% | outcome [18] | Potency [20] | outcome [21] | outcome [22] | outcome [23] | max response [25] -26.2% | activity change % (negative = inhibition) [26] -12% | activation [28] 4.04% | max response [29] -0.146% | outcome [30] | max response [31] -12.2% | max response [32] -14.9% | Potency [33] | max response [34] 4.79%
